High-throughput results from PubChem.
Tb PYK inh: T. brucei pyruvate kinase inhibition | 0.12% of 410,000 active | AID 624173 | TbPYK enzyme, Kinase-Glo Plus ATP luminescence, 45 min | Q57TT1 | Potency, µM (top dose mostly 76.8 µM), without a hit: top-dose activity, negative = inhibition, usual class: inhibitors; note: nearly all actives have a fitted effect of over 50% in size
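Screened from lowest to highest concentration, compounds were pinned into TbPYK/substrate mixtures, and ADP (130 uM final) was added. Plates sat at room temperature for 45 min prior to Kinase-Glo Plus detection by luminescence.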
FBPA Giardia inh: blocks Giardia fructose-bisphosphate aldolase activity; A8B2U2; purified Giardia FBPA; Potency, µM (series often up to 59.6 µM), for the others: at the highest dose activity, negative = inhibition, most hits filed as inhibitors; 0.71% of 290,000 active; note: nearly all actives have a fitted effect of over 55% in size
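40 nM FBPA preincubated 10 min at RT with compound (up to 57.5 uM final), then substrate plus GAPDH/TPI/NAD/arsenate coupling and diaphorase/resazurin added. Fluorescence read after 20 min at RT, 525/598 nm.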
LmPK inhibitor: blocks Leishmania mexicana pyruvate kinase activity. Q27686. Potency, µM (highest dose often 57.5 µM), without a hit: at the highest dose activity change, negative = inhibition, most hits filed as inhibitors. purified LmPK, Kinase-Glo ATP luminescence, 1 h. 0.37% of 290,000 active
Target sequence (Q27686 whole entry, looked up): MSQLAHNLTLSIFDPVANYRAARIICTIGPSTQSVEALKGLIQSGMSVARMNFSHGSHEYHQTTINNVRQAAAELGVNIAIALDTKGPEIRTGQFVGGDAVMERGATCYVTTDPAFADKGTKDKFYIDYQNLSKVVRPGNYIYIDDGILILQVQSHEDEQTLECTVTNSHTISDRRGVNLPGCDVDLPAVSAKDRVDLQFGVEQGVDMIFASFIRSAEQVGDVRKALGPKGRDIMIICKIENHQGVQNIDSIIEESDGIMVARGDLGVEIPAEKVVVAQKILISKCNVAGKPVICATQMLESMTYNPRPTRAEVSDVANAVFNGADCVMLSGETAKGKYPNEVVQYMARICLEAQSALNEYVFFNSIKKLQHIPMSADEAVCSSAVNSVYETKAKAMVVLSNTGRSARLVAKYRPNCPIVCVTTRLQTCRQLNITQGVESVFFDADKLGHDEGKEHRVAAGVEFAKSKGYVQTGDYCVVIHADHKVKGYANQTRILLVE
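In 50 mM imidazole pH 7.2 with 7 mM MgCl2, LmPK (0.1 nM) turned over PEP (0.5 mM) and ADP (0.1 mM) for 1 h at room temperature. Luciferase read-out of ATP.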
RE007 growth inh: less growth of the S. pombe RE007 Vpr strain | S. pombe RE007 Vpr strain, BacTiter-Glo ATP luminescence, 24 h | Potency, µM (top dose mostly 92.2 µM), for the others: at the top dose activity change, negative = less growth, most hits filed as inhibitors | 0.21% of 360,000 active | AID 651644; active = well fitted falling curve with a large enough effect; inconclusive = small, poorly fitted or top-dose-only effect; inactive = no such curve, though single readings can be large or run the other way; note: nearly all actives have a fitted effect of over 50% in size
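Fission yeast RE007 carrying one integrated HIV-1 vpr copy, seeded at OD 0.01 in PMG+AL medium with 23 nL pinned compound. Grown 24 h at 30 degrees; viability read by BacTiter-Glo luminescence after 5 min.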
Starred values were filed as active, the others as inactive; [ ] = another dose, or the depositor's remark. An excerpt weighted towards active compounds, which were near 0.95% of everything screened. Unless noted, calls come from the whole dose curve; as a rule, active = well fitted curve in the direction sought with a large enough effect; inconclusive = small, poorly fitted or top-dose-only effect, or another doubt; inactive = no such curve, though single readings can be large; an effect the other way counts as inactive or inconclusive. % is set by controls: 0 for no effect and ±100 for the full control effect; potency is the fitted concentration of half-maximal effect.

Screening N#Cc1nc(NCCO)nc(Nc2ccccc2)n1 returned FBPA Giardia inh 2%.
For CC(=O)Nc1ccc(N/C=C/C(=O)c2ccccc2)cc1 the results were Tb PYK inh 2%, FBPA Giardia inh 17%, LmPK inhibitor -8% and RE007 growth inh inconclusive.
Screening COc1cccc(OCCSc2nnc3sc4ccccc4n23)c1 returned Tb PYK inh 5%, FBPA Giardia inh 16µM*, LmPK inhibitor 4% and RE007 growth inh 16%.
O=S1(=O)C=C(Sc2nnc(-c3ccccc3)o2)c2ccccc21 was read as Tb PYK inh inconclusive, FBPA Giardia inh -4%, LmPK inhibitor 0% and RE007 growth inh 10µM*.
Screening O/N=C/c1cc(Br)ccc1OCc1ccc(F)cc1 returned Tb PYK inh 2% and RE007 growth inh 35µM*.
Cc1ccc(-c2cc(C(=O)O)c3cc(Br)ccc3n2)o1 was read as Tb PYK inh 10µM*, FBPA Giardia inh inconclusive and LmPK inhibitor -25%.
For CCCCCCOc1ccc(NC(=O)CC2C(=O)N(CC)C(=S)N2Cc2ccco2)cc1 (stereo unspecified) the results were Tb PYK inh -2%, FBPA Giardia inh -6%, LmPK inhibitor 1% and RE007 growth inh -2%.
N#Cc1nc(Nc2ccccc2)nc(NC2CCCCC2)n1 was read as FBPA Giardia inh -2%.
CCN(CC)c1ccc2nc3ccccc3[n+](CC)c2c1 was read as Tb PYK inh inconclusive, FBPA Giardia inh -14%, LmPK inhibitor inconclusive and RE007 growth inh 2.8µM*.
For CN(C)C(CNc1ccc(C(F)(F)F)cc1[N+](=O)[O-])c1ccccc1 (stereo unspecified) the results were Tb PYK inh -4%, FBPA Giardia inh 5%, LmPK inhibitor -6% and RE007 growth inh -27%.
Screening O=C1/C(=C/Nc2ccc3c(c2)OCO3)CCc2ccccc21 returned Tb PYK inh inconclusive, FBPA Giardia inh 14µM*, LmPK inhibitor 13µM* and RE007 growth inh inconclusive.
Screening CCCCS(=O)(=O)Nc1ccc(C)cn1 returned Tb PYK inh -30%, FBPA Giardia inh 7.9µM*, LmPK inhibitor -1% and RE007 growth inh -6%.
`Cc1cc(/C(N)=N/OC(=O)c2ccccc2Cl)no1` gave Tb PYK inh inconclusive, FBPA Giardia inh 0%, LmPK inhibitor 22µM* and RE007 growth inh -16%.
COc1cc(C(=O)Nc2ccc(C(=O)c3cccs3)cc2)cc(OC)c1OC was read as Tb PYK inh 4%, FBPA Giardia inh -5%, LmPK inhibitor -2% and RE007 growth inh 7%.
Cn1ccc2c(-c3ccc(C(=O)O)cc3)cc3c(c21)C1CCC3C1 (stereo unspecified) was read as Tb PYK inh 2% and RE007 growth inh 45µM*.
For CC(=O)Oc1ccc(C(=O)Nc2ccc3c(c2)OCCO3)cc1 the results were Tb PYK inh -5%, FBPA Giardia inh -4%, LmPK inhibitor inconclusive and RE007 growth inh -8%.
Cc1oc(-c2nc3ccccc3n2C)cc1C(=O)c1ccccc1 was read as Tb PYK inh 32µM*, FBPA Giardia inh -27%, LmPK inhibitor 13µM* and RE007 growth inh inconclusive.
`CCNc1ncc2nc(-c3cc(F)cc(F)c3)c(=O)n(CCOC)c2n1` gave FBPA Giardia inh 0%.
For Cc1ccc(/C=C/C(=O)N2CCN(S(=O)(=O)c3ccc(C)c(C)c3)CC2)o1 the results were Tb PYK inh 14µM*, FBPA Giardia inh -12%, LmPK inhibitor 7% and RE007 growth inh 25%.
Cc1ccc(-n2c(-c3ccncc3)n[nH]c2=S)c(C)c1 was read as Tb PYK inh 7.1µM*, FBPA Giardia inh -28%, LmPK inhibitor -11% and RE007 growth inh 1%.
For CC(=O)Oc1ccccc1Cn1c(C)c(C(=O)NCc2ccccc2C(F)(F)F)sc1=O the results were Tb PYK inh 2% and RE007 growth inh 1%[18.4 µM].
Screening C[C@@H](c1ccccc1)N1C(=O)[C@H]2[C@H]3[C@H](O)[C@H](O)C/C(=N/NC(=O)OCc4ccccc4)[C@@H]3CC[C@@H]2C1=O returned FBPA Giardia inh -2%[12.9 µM].
`C[C@@H]1C=C[C@](Cc2ccccc2)(C(=O)NCCCNc2ncc(C(F)(F)F)cc2Cl)N1C(=O)c1ccccc1` gave FBPA Giardia inh -7%.
`O=C(NNC1CC(=O)N(c2ccc(Br)cc2)C1=O)c1cccs1` (stereo unspecified) gave Tb PYK inh 4%, FBPA Giardia inh 3%, LmPK inhibitor 3% and RE007 growth inh 10%.
`Cc1ccc(N2C(=O)CC(N3CCN(c4ccccn4)CC3)C2=O)cc1` (stereo unspecified) gave Tb PYK inh -13%, FBPA Giardia inh 3%, LmPK inhibitor -2% and RE007 growth inh -8%.
Screening COc1ccc(/C=N/Nc2nncc3ccccc23)cc1 returned Tb PYK inh inconclusive, FBPA Giardia inh -1%, LmPK inhibitor 11µM* and RE007 growth inh -18%.
`Cc1ccc(-c2cc(C(=O)NN3CCOCC3)c3cc(Br)ccc3n2)o1` gave Tb PYK inh -15%, FBPA Giardia inh -20%, LmPK inhibitor 0% and RE007 growth inh -7%.
For COC(=O)[C@]1(Cc2ccccc2)N[C@H](CN(C)S(=O)(=O)c2ccc(C(C)(C)C)cc2)[C@@H]2C(=O)N(Cc3ccccc3)C(=O)[C@@H]21 the results were Tb PYK inh 5% and RE007 growth inh -4%.
Screening O=C(Nc1ccccc1)c1cccc2c(-c3cccnc3)coc12 returned Tb PYK inh 0% and RE007 growth inh -19%.
N#Cc1cc2c([nH]c1=S)CCCC2 was read as Tb PYK inh 5.6µM*, FBPA Giardia inh -8%, LmPK inhibitor 14% and RE007 growth inh 86%.
For CCCCCCCCCCCCCCC(O)C[N+](C)(CCO)CCO (stereo unspecified) the results were Tb PYK inh -1% and RE007 growth inh 32µM*.
`NC(=O)c1ccc(-n2nnnc2SCC(=O)c2ccc(O)c(O)c2)cc1` gave Tb PYK inh -9%, FBPA Giardia inh -5%, LmPK inhibitor -6% and RE007 growth inh -12%.
`CC(=O)c1cccn1S(=O)(=O)c1ccccc1` gave Tb PYK inh 1%, FBPA Giardia inh 3%, LmPK inhibitor -6% and RE007 growth inh 9%.
For Cc1cc2c(cc1C)C(=O)C(Br)=C(N)C2=O the results were Tb PYK inh -5% and RE007 growth inh inconclusive.
Screening O=C(Nc1nc2cc3c(cc2s1)OCO3)c1ccco1 returned Tb PYK inh -10%, FBPA Giardia inh 15%, LmPK inhibitor 16µM* and RE007 growth inh inconclusive.
CN(C)S(=O)(=O)N1C(=O)c2ccccc2C1=O was read as Tb PYK inh 0%, FBPA Giardia inh -2%, LmPK inhibitor 28µM* and RE007 growth inh 3%.
For O=C1CC(SCc2nc3ccccc3[nH]2)C(=O)N1c1ccc(Cl)cc1 (stereo unspecified) the results were Tb PYK inh -7%, FBPA Giardia inh -17%, LmPK inhibitor -1% and RE007 growth inh 16µM*.
For Oc1c(Cl)cc(Cl)cc1C=Nc1cc(C(F)(F)F)ccc1N1CCc2ccccc2C1 the results were Tb PYK inh inconclusive, FBPA Giardia inh inconclusive and LmPK inhibitor 16µM*.
